Compounds without any hit were thinned out: in the full panel of roughly 83,000, 20% have a hit.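 Activity criterion: percent growth below 10, measured after cells in 96-well plates were exposed to a single compound concentration for 48 hours.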 Unmarked numbers belong to inactive results. Calls of active or inactive are those of the source.
The compounds below were run on M14 melanoma (assay: NCI-60 one-dose screen, 48 h (100 = growth as untreated, 0 = no growth, -100 = all killed)). Settings: 10 µM.

| SMILES | growth |
| --- | --- |
| CC(=O)OCC1CCCO1 (configuration not stated) | 110% |
| N#CCCc1ccc(O)cc1 | 108% |
| Nc1ccc(N=Nc2ccc(S(=O)(=O)O)cc2)c2ccccc12 | 99.1% |
| O=C1OC(=O)C2C1C1(Cl)C(Cl)=C(Cl)C2(Cl)C2C(=O)OC(=O)C21 (configuration not stated) | 101% |
| Cc1cc(C(O)(c2ccc(Nc3ccccc3)cc2)c2ccc(Nc3ccc(S(=O)(=O)O)cc3)cc2)ccc1N (configuration not stated) | -42.6% (active) |
| Cc1ccc(CCCC(=O)O)c(C)c1 | 107% |
| COc1ccc(C(O)c2ccccc2)cc1 (configuration not stated) | 103% |
| CC(=O)NCc1cc(C)c(C)cc1C | 105% |
| CC(C)(N)COS(=O)(=O)O | 98.1% |
| O=C(O)CSCSCC(=O)O | 108% |
| CCO/C=C1\SC(=S)N(c2cccc(C)c2)C1=O | 119% |
| O=C(O)/C=C/C(=O)NCc1ccccc1 | 103% |
| NC(=O)c1ccc(N=C(N)N=C(N)N)cc1 | 110% |
| O=C(NCCNC(=O)c1ccc(Cl)cc1Cl)c1ccc(Cl)cc1Cl | 105% |
| COC(=O)/C=C/C(=O)NC(N)=O | 106% |
| CN(C)c1ccc(C(c2ccc(O)cc2)c2ccc(N(C)C)cc2)cc1 | 89.3% |
| Nc1ccc(N)c([N+](=O)[O-])c1 | 112% |

Each compound was assayed on HCT-15 colon in the same assay as above. Settings: 10 µM.

| SMILES | growth |
| --- | --- |
| CC(=O)OCC1CCCO1 (configuration not stated) | 100% |
| N#CCCc1ccc(O)cc1 | 95.1% |
| Nc1ccc(N=Nc2ccc(S(=O)(=O)O)cc2)c2ccccc12 | 99.9% |
| O=C1OC(=O)C2C1C1(Cl)C(Cl)=C(Cl)C2(Cl)C2C(=O)OC(=O)C21 (configuration not stated) | 103% |
| CCCCCCCCO | 98.3% |
| O=c1[nH]nc(SC2CCCCC2)c(=O)[nH]1 | 106% |
| Cc1cc(C(O)(c2ccc(Nc3ccccc3)cc2)c2ccc(Nc3ccc(S(=O)(=O)O)cc3)cc2)ccc1N (configuration not stated) | -54% (active) |
| CCCNC(=O)c1ccc(S(N)(=O)=O)cc1 | 110% |
| Cc1ccc(CCCC(=O)O)c(C)c1 | 99% |
| Oc1ccccc1-c1nnco1 | 100% |
| COc1ccc(C(O)c2ccccc2)cc1 (configuration not stated) | 100% |
| FC(F)(F)c1ccc2c(c1)N(CCCN1CCN(C3CC3)CC1)c1ccccc1S2 | 68.7% |
| CC(=O)NCc1cc(C)c(C)cc1C | 105% |
| CC(C)(N)COS(=O)(=O)O | 103% |
| Cc1cc(C)cc(NCCC#N)c1 | 106% |
| O=C(O)CSCSCC(=O)O | 98.7% |

| SMILES | growth |
| --- | --- |
| CCO/C=C1\SC(=S)N(c2cccc(C)c2)C1=O | 101% |
| Cc1cc2ccccc2c(O)c1C#N | 92.2% |
| O=C(O)/C=C/C(=O)NCc1ccccc1 | 97.3% |
| Cc1cc2nc(CO)[nH]c2cc1C | 107% |
| C=CCNc1ccccc1 | 106% |
| NC(=O)NC(=O)c1ccc(Cl)cc1 | 105% |
| CCOc1ccc(I)cc1 | 103% |
| CC(C)C(C#N)(C(C)C)C(C)C | 104% |
| NC(=O)c1ccc(N=C(N)N=C(N)N)cc1 | 95.7% |
| O=C(NCCNC(=O)c1ccc(Cl)cc1Cl)c1ccc(Cl)cc1Cl | 106% |
| COC(=O)/C=C/C(=O)NC(N)=O | 96.3% |
| Cc1ccc(O)c(C(=O)c2ccccc2)c1 | 104% |
| CN(C)c1ccc(C(c2ccc(O)cc2)c2ccc(N(C)C)cc2)cc1 | 70.8% |
| Nc1ccc(N)c([N+](=O)[O-])c1 | 109% |
| CCOC(=O)c1[nH]c(C)c(C(C)=O)c1C | 103% |
| CC(C)C1CCCCC1O (configuration not stated) | 96% |

The compounds below were run on HT29 colon in the same assay as above. Settings: 10 µM.

| SMILES | growth |
| --- | --- |
| CC(=O)OCC1CCCO1 (configuration not stated) | 101% |
| N#CCCc1ccc(O)cc1 | 108% |
| Nc1ccc(N=Nc2ccc(S(=O)(=O)O)cc2)c2ccccc12 | 107% |
| O=C1OC(=O)C2C1C1(Cl)C(Cl)=C(Cl)C2(Cl)C2C(=O)OC(=O)C21 (configuration not stated) | 104% |
| CCCCCCCCO | 111% |
| O=c1[nH]nc(SC2CCCCC2)c(=O)[nH]1 | 97.1% |
| Cc1cc(C(O)(c2ccc(Nc3ccccc3)cc2)c2ccc(Nc3ccc(S(=O)(=O)O)cc3)cc2)ccc1N (configuration not stated) | -78.4% (active) |
| CCCNC(=O)c1ccc(S(N)(=O)=O)cc1 | 93.1% |
| CN(C)c1ccc2oc(=O)c3ccccc3c2c1 | 86.7% |
| Cc1ccc(CCCC(=O)O)c(C)c1 | 98.8% |
| Oc1ccccc1-c1nnco1 | 97.5% |
| COc1ccc(C(O)c2ccccc2)cc1 (configuration not stated) | 105% |
| FC(F)(F)c1ccc2c(c1)N(CCCN1CCN(C3CC3)CC1)c1ccccc1S2 | 36.1% |
| CC(=O)NCc1cc(C)c(C)cc1C | 97.2% |
| CCC(C)(O)c1ccc(C)cc1 (configuration not stated) | 107% |
| CC(C)(N)COS(=O)(=O)O | 113% |
| Cc1cc(C)cc(NCCC#N)c1 | 105% |
| O=C(O)CSCSCC(=O)O | 107% |
| O/N=C/c1ccc(O)cc1O | 102% |

| SMILES | growth |
| --- | --- |
| CCO/C=C1\SC(=S)N(c2cccc(C)c2)C1=O | 102% |
| Cc1cc2ccccc2c(O)c1C#N | 123% |
| O=C(O)/C=C/C(=O)NCc1ccccc1 | 105% |
| Cc1cc2nc(CO)[nH]c2cc1C | 102% |
| C=CCNc1ccccc1 | 98.4% |
| NC(=O)NC(=O)c1ccc(Cl)cc1 | 94.3% |
| CCOc1ccc(I)cc1 | 106% |
| CC(C)C(C#N)(C(C)C)C(C)C | 105% |
| CCCCOC(OCCCC)c1ccccc1 | 102% |
| NC(=O)c1ccc(N=C(N)N=C(N)N)cc1 | 105% |
| CCOc1ccccc1/C=N/Nc1nc2ccccc2o1 | 110% |
| CO[C@H]1C[C@@H]2CC[C@@H](C)[C@@](O)(O2)C(=O)C(=O)N2CCCC[C@H]2C(=O)O[C@H]([C@H](C)C[C@@H]2CC[C@@H](O)[C@H](OC)C2)CC(=O)[C@H](C)C=C(C)[C@@H](O)[C@@H](OC)C(=O)[C@H](C)C[C@H](C)/C=C/C=C/C=C1C | 45.3% |
| O=C(NCCNC(=O)c1ccc(Cl)cc1Cl)c1ccc(Cl)cc1Cl | 118% |
| COC(=O)/C=C/C(=O)NC(N)=O | 102% |
| Cc1ccc(O)c(C(=O)c2ccccc2)c1 | 104% |
| CN(C)c1ccc(C(c2ccc(O)cc2)c2ccc(N(C)C)cc2)cc1 | 86.2% |
| Nc1ccc(N)c([N+](=O)[O-])c1 | 121% |
| CCOC(=O)c1[nH]c(C)c(C(C)=O)c1C | 93% |
| CC(C)C1CCCCC1O (configuration not stated) | 106% |

Source: PubChem BioAssay (NCI)
